The values below come from PubChem BioAssay AID1671202 (University of Kansas High Throughput Screening Laboratory, 2021).

What is called inhibition is the relative decrease from the control value, in per cent.

Where “and” joins values, the source holds several entries; their conditions need not be identical. Equal values may be shown once. In all, about 190,000 compounds went through this assay and about 6,900 (3.6%) were called active. The sample holds actives, similar compounds and a random draw of the others, so the mix is not that of the screen. No stated cut-off is given here; in the data, active means inhibition above about 50%; inactive means the rest.

Sequence of Huntingtin (Homo sapiens) (P42858 whole entry, looked up, stated change not applied): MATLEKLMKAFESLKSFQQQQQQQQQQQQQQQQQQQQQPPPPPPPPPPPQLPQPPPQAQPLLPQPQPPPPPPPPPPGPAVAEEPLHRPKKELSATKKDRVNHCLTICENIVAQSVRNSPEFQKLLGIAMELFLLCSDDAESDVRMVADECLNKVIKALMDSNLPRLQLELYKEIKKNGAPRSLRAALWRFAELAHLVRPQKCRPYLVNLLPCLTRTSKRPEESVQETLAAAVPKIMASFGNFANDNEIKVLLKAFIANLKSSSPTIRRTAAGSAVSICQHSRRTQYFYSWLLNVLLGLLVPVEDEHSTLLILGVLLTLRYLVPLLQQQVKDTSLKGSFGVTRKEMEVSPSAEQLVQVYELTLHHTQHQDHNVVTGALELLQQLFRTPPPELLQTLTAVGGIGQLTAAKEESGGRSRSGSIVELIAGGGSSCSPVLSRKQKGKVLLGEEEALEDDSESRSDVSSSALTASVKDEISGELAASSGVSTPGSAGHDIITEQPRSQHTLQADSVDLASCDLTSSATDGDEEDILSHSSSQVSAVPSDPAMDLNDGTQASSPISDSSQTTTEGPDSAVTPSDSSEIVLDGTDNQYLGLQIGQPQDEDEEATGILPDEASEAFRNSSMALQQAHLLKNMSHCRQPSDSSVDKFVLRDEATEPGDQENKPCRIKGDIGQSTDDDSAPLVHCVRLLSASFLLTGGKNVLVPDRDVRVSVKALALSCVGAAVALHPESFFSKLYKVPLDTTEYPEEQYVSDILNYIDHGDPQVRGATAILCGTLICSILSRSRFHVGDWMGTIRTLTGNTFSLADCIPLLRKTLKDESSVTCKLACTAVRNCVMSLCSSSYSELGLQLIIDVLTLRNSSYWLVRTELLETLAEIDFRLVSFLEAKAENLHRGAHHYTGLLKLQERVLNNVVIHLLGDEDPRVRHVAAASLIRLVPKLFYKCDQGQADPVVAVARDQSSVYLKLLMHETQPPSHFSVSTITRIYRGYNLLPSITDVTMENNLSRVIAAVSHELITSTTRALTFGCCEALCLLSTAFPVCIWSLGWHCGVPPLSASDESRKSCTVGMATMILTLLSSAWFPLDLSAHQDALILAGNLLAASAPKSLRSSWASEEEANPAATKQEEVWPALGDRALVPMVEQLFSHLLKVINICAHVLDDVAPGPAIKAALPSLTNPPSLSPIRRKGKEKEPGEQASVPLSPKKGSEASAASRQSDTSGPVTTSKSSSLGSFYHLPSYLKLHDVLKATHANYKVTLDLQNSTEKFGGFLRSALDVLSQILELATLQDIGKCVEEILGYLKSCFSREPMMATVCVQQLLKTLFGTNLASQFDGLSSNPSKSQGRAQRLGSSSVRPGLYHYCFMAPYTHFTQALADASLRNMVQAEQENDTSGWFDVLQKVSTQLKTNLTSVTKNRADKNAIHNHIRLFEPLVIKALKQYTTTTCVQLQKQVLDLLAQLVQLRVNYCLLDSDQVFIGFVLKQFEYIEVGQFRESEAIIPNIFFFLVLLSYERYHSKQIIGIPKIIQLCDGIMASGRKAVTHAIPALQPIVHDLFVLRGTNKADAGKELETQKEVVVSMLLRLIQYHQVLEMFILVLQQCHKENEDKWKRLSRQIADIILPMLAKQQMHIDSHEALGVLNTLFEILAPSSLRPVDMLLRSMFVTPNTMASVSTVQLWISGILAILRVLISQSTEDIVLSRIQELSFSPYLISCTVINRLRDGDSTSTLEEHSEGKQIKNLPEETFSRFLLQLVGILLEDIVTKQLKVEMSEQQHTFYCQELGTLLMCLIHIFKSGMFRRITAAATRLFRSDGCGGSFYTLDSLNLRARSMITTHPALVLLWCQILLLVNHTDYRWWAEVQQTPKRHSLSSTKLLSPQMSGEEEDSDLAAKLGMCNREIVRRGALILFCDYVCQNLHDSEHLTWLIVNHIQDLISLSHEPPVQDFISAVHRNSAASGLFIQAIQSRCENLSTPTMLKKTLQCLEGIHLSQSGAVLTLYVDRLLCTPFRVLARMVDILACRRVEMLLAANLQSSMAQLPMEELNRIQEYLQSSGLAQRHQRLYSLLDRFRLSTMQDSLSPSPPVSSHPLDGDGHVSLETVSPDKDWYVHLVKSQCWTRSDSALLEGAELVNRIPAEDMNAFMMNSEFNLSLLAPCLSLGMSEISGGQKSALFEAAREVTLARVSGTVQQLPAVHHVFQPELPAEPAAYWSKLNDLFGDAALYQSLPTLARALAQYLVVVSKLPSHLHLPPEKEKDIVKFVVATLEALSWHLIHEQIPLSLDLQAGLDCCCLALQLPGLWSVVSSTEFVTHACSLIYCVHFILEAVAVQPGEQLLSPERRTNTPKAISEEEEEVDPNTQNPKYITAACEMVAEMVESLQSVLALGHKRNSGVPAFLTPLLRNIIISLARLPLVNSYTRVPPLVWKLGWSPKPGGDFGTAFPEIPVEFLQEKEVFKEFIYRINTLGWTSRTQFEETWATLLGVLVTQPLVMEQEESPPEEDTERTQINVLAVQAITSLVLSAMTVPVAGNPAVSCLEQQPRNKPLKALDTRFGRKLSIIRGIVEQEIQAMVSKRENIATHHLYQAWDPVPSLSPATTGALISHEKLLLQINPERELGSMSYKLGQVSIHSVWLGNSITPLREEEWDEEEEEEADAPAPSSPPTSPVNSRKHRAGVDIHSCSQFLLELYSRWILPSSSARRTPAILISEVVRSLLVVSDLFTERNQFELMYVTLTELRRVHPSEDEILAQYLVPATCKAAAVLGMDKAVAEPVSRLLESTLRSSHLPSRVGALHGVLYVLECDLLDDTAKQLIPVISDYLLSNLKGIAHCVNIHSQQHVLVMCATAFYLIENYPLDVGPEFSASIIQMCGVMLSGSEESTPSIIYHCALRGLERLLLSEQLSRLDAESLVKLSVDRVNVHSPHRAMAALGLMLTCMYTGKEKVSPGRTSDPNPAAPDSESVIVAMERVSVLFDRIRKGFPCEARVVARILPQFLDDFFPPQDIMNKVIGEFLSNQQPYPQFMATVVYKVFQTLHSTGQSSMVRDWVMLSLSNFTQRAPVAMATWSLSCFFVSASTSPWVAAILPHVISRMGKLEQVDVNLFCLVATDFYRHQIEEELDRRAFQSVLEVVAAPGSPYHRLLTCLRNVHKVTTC

This assay has as its target Huntingtin (Homo sapiens) (UniProt P42858). Briefly: mutant huntingtin-calmodulin interaction inhibitors – biochemical, AlphaScreen, primary screen (AID 1671202).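 Further: 0% = both proteins with DMSO and 100% = one protein alone.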 Particulars: AlphaScreen His-mHTT/GST-CaM binding, luminescence; at 15 µM, stronger effect = higher value. In general terms: Alpha assays give light when donor and acceptor beads are brought close together.
For `COc1ccccc1C(=O)N1CCCC2(C1)Nc1cccnc1NC2=NCc1ccccc1` (centres undefined), the inhibition was 1.03% (inactive).
Under `CC(C)C(=O)Oc1ccc2c(c1)OC(=Cc1ccco1)C2=O` stands 42.1% (inactive); under `COc1ccc(-c2c(-c3ccc(OC)cc3O)nc(C)nc2C(F)(F)F)cc1`, -2.9% (inactive).
Under `COc1ccc(C2CC(C(F)(F)F)n3ncc(C(=O)NC45CC6CC(CC(C6)C4)C5)c3N2)cc1` (centres undefined) stands 6% (inactive); under `Cc1ccccc1NC(=O)N1CCC(c2cc(N)on2)CC1`, -11.4% (inactive); under `O=C(NCc1ccc(F)cc1)C1CCN(c2nccn3nc(-c4ccc(F)cc4)cc23)CC1`, 4.41% (inactive).
Under `Cc1ccc(CNC(=O)c2cccc(N3CCNC(c4ccccc4)C3)n2)cc1` (centres undefined) stands 57.7% (active); under `COc1ccc(C2CC(c3cccs3)=NN2c2ccccc2)cc1` (centres undefined), -183% (inactive).
`O=C(CC(c1ccccc1)c1ccccc1)N1CCN(c2ccccc2F)CC1`: the inhibition was -3.5% (inactive).
Take `N#Cc1ccc(C2Oc3ccccc3C3CC(c4ccccc4)=NN32)cc1` (centres undefined): the inhibition was 14% (inactive) and 1.44% (inactive).
Under `CCN(CC)CC(O)COc1ccc(C23CC4CC(CC(C4)C2)C3)cc1` (centres undefined) stands 98.6% (active); under `N#C/C(=C\c1ccc(F)cc1)c1nc(-c2ccc([N+](=O)[O-])cc2)cs1`, 1.8% (inactive); under `CC(NC(=O)COc1ncccn1)c1ccccc1` (centres undefined), -13.9% (inactive).
Under `Cc1ccc(COCc2nn(C)c3c2CN(C(=O)Nc2cccc(C)c2)CC3)cc1` stands 30.3% (inactive).
Under `COc1ccc(-c2nc(-c3cccc(-c4ccnn4C)c3)no2)cc1F` stands -14.7% (inactive); under `Cc1noc(-c2nn(C)c3c2CN(C(=O)Nc2cccc(C(F)(F)F)c2)CC3)n1`, 28.3% (inactive).
Turning to `O=C(Nc1c2c(nn1-c1ccc(Cl)cc1)CSC2)c1cccc([N+](=O)[O-])c1`, the inhibition was -9% (inactive).
Under `CCC(=O)NCc1nc2c(n1CC)CN(S(=O)(=O)Cc1ccc(Cl)cc1)CC2` stands 0.5% (inactive); under `CC1C(=O)N(Cc2cn(Cc3ccco3)nn2)CCS(=O)(=O)N1Cc1ccc(-c2cccc(CO)c2)cc1` (centres undefined), 30% (inactive).
Under `Cc1ccc2cc3cc(C(=O)N(C)c4ccc(Br)cc4)oc3nc2c1` stands -8% (inactive).
The result for `COc1ccc(CN2CCN(Cc3cc(OC)c(OC)c(OC)c3)CC2)cc1` reads 2.6% (inactive).
With `COc1ccc2c(c1)C1=NN(C(C)=O)C(c3cccc([N+](=O)[O-])c3)C1CC2` (centres undefined), the inhibition is 3% (inactive).
Under `COCCCNC(=O)C1CCN(c2nnc(-c3ccccc3)o2)CC1` stands 2.64% (inactive).
With `Cn1c(COc2ccc(Cl)cc2)nc2ccccc2c1=O`, the inhibition was 61.9% (active).
The result for `COc1ccc(C=C2Oc3c(ccc(OC(=O)N4CCOCC4)c3C)C2=O)cc1OC` reads 1.6% (inactive).
`CCN(CC)C(=NS(=O)(=O)c1ccccc1)c1ccc(Cl)cc1`: the inhibition is -3% (inactive).
For the compound `O=C(NCC1CCCO1)N1CCc2nc3cc(-c4ccccc4Cl)[nH]n3c(=O)c2C1` (centres undefined), the inhibition is 5.22% (inactive).
As to `O=S(=O)(c1ccccc1)c1cccs1`, the inhibition is -6.17% (inactive).
On to `Cc1ccc(C(=O)NC2CCN(c3ccccc3C(=O)N(C)C(C)C)CC2)cc1`, for which the inhibition is 6.6% (inactive).
The result for `COC(=O)c1ccc(NC(=O)C(c2ccccc2)n2cccc2)cc1` (centres undefined) reads 75.5% (active).
Under `CCC(c1ccccc1)c1nc(-c2ccc3nnn(C)c3c2)no1` (centres undefined) stands -20.7% (inactive); under `CC1(C)Cc2ccccc2-c2nc(NCCO)n(Cc3ccccc3)c(=O)c21`, 15% (inactive).
Under `Cc1ccc2c(c1)C(c1ccc(F)cc1)N(C(=O)c1ccc(C)c(C)c1)CC(=O)N2` (centres undefined) stands 69% (active); under `N#CC1=C2C=CC(O)=CC2OC=C1N` (centres undefined), 55.1% (active).
As to `COC(=O)c1cccc(NC(=O)N2CCc3c(nc4cc(-c5ccccc5)[nH]n4c3=O)C2)c1`, the inhibition is 7.79% (inactive).
Under `O=C(c1ccccc1)N1CCCC(c2ccnc(Nc3ccccc3)n2)C1` (centres undefined) stands 43.6% (inactive); under `O=C1/C(=C/c2ccc([N+](=O)[O-])cc2)C=C(c2ccccc2)N1c1cccc([N+](=O)[O-])c1`, 28% (inactive).
Under `CCCN1C(=O)COc2ccc(-c3noc(-c4ccccc4C(F)(F)F)n3)cc21` stands -2.1% (inactive); under `Fc1ccc(Nc2ncc3c(n2)CCN(Cc2ccccc2)C3)cc1`, -7.34% (inactive); under `COc1ccc(SC[C@H](Cc2ccccc2)N2CCN(CCc3ccccc3)CCC2=O)cc1`, 92.2% (active).
Under `O=C1C2CC=CCC2C(=O)N1c1ccc(F)c([N+](=O)[O-])c1` (centres undefined) stands -1% (inactive).
Regarding `Cc1ccccc1-n1cnc(C(=O)NCCC(C)C)n1`, the inhibition is -3% (inactive).
Regarding `CC(=O)N1CCc2[nH]c3ccc(C(=O)NCCc4ccccn4)cc3c2C1`, the inhibition was 58.7% (active).
`CC(C)(C)C(=O)NCCC(O)C1CC1` (centres undefined): the inhibition is -4% (inactive).
The result for `COc1ccc(-c2nnc(N3CCC(C(=O)NC4CCCCC4)CC3)o2)cc1` reads 7.1% (inactive); that for `CC(C)(C)C(=O)N1CCCC2(C1)Nc1ccccc1NC2=NCc1ccccc1` (centres undefined), 100% (active).
Under `O=C(OCc1cn([C@@H]2C[C@H](c3ccc(Cl)cc3)N(Cc3cccs3)C[C@H]2O)nn1)c1ccccc1` stands 2.5% (inactive).
Consider `Cc1ccccc1NC(NC(=O)c1cccc([N+](=O)[O-])c1)C(Cl)(Cl)Cl` (centres undefined), for which the inhibition was 48% (inactive).
Under `O=C(c1ccccn1)N1CCC2(C1)NCc1ccccc1NC2=NCc1ccccc1` (centres undefined) stands 12.6% (inactive).
Under `COc1ccc(C2=NN3C(C2)c2cc(OC)ccc2OC3(C)C)cc1` (centres undefined) stands 64% (active).
The result for `CCCc1cc(C2CCCN2Cc2cc(OC)c(OC)cc2OC)no1` (centres undefined) reads 37.6% (inactive); that for `CN1CCN(c2cc(C(=O)O)c3cc(F)ccc3n2)CC1`, 3.5% (inactive).
With `CCCC(=O)N1CCc2c(c(C(=O)NCc3cccc(C)c3)nn2C)C1`, the inhibition is 35.7% (inactive).
The result for `Cc1ccc(C)c(NC(=O)c2cc3n(n2)CCCN(Cc2ccccc2)C3=O)c1` reads -4.93% (inactive); that for `CC(C)SCC(=O)Nc1nc(CC(=O)O)cs1`, 1.9% (inactive).
The result for `COc1cc(OC)c(OC)cc1CN1CCN(c2ccccc2F)CC1` reads 6.5% (inactive); that for `O[C@@H]1C[C@H](c2ccccc2)N(Cc2cccs2)C[C@H]1n1cc(C2CC2)nn1`, 19.2% (inactive).
Under `O=C(Nc1cccc(Cl)c1)Nc1c2c(nn1-c1ccccc1)CSC2` stands 15.8% (inactive).
Take `CCc1onc(C)c1C1CCCN1C(=O)c1nn(C)cc1Cl` (centres undefined): the inhibition was -0.93% (inactive).
The result for `O=C(COc1ccc(Cl)cc1Cl)NCCSc1c[nH]c2ccccc12` reads 61% (active); that for `Cc1ccc2nc(/C(C#N)=C/c3cc(Cl)cc4c3OCOC4)[nH]c2c1`, -7% (inactive).
The result for `N#Cc1ccc(CSc2ncccn2)cc1` reads -1.95% (inactive); that for `Cc1ccc(-c2csc(/C(C#N)=C/c3ccc([N+](=O)[O-])cc3)n2)cc1`, 12.1% (inactive); that for `O=C(N1CCCC1)C12CC3CC(C1)CC(c1ccccc1)(C3)C2`, 2.5% (inactive).
As for `CN1CCC(=O)N([C@H](CO)Cc2ccccc2)CC1`, the inhibition was -6.6% (inactive).
Regarding `COc1ccccc1-c1nc(C2CCN(C(=O)C3COc4ccccc4O3)CC2)no1` (centres undefined), the inhibition is 34.9% (inactive).
Under `CN(C)C(CNC(=O)Nc1ccc(Cl)cc1)c1ccco1` (centres undefined) stands -16% (inactive); under `CN(C)c1ccc(CN2CCc3nc(N4CCOCC4)ncc3C2)cc1`, 96.6% (active).
Under `CN(C)c1ccc(C(=O)N2N=C(c3ccc(Br)cc3)CC2(O)C(F)(F)F)cc1` (centres undefined) stands 13% (inactive); under `Cc1ccc(C(=O)N2CCN(c3ccccc3)CC2)cc1`, 0.5% (inactive); under `Cc1ccc2c(c1)-c1c(ssc1=Nc1ccc(Cl)cc1Cl)C(C)(C)N2`, 73.7% (active).
The result for `Cc1cccc(-n2nc3c(c2NC(=O)c2ccc(Br)o2)CSC3)c1C` reads 24% (inactive); that for `C=CCNCCCOc1ccc(Br)cc1C`, 0.1% (inactive).
With `CCOc1cccc(CN2CCc3nc(Nc4ccc(OC)cc4)ncc3C2)c1`, the inhibition was -0.89% (inactive).
Under `CCOc1cccc2c1OC(c1cccc(OC)c1OC)N1N=C(c3ccc(C)o3)CC21` (centres undefined) stands 67% (active); under `COc1cccc2sc(N(C)CC(=O)Nc3nc(C)cs3)nc12`, -3% (inactive); under `CCCCS(=O)(=O)N1CCc2c(nc3cc(-c4ccccc4Cl)[nH]n3c2=O)C1`, 21.9% (inactive).
Under `N#CC1=C(N)Oc2c(sc3ccccc23)C1c1ccco1` (centres undefined) stands 53% (active); under `COc1ccccc1CNC(=O)C1CCN(c2cncnc2N2CCN(C)CC2)CC1`, 5.19% (inactive); under `CN1CCN(CC(=O)Nc2c3c(nc4ccccc24)N(c2ccccc2)CC3)CC1`, -4% (inactive).
The result for `Cc1ccc(-c2ccc(CN3C(C)C(=O)N(Cc4cn(CCC5OCCCO5)nn4)CCS3(=O)=O)cc2)cc1` (centres undefined) reads -4% (inactive).
Consider `Cc1cc(OCC(=O)Nc2ccc(Cl)cn2)ccc1Cl`, for which the inhibition is -7% (inactive).
The result for `CC(C)C(=O)Nc1ccc(N2CCCN(C(=O)C3CC3)CC2)nc1` reads -1% (inactive); that for `Cc1cccc(OCC(=O)N2CCCC(OCc3nc(C)no3)C2)c1` (centres undefined), -7.37% (inactive).
Under `O=C(Nc1ccccc1-c1nc2ccccc2[nH]1)c1ccccc1Br` stands 51% (active).
Under `CC(=O)NC(Cc1c[nH]c2ccccc12)C(=O)O` (centres undefined) stands 3.4% (inactive); under `COc1ccccc1C(=O)Nc1nc2n(n1)C(c1ccccc1)C=C(c1ccc(Cl)cc1)N2` (centres undefined), 51% (active); under `Cc1ccsc1C1C(C#N)=C(N)N(c2ccc(Br)cc2)C2=C1C(=O)CCC2` (centres undefined), 22% (inactive).
As to `CCNC(=O)c1c(O)c2cccc3c2n(c1=O)CC3`, the inhibition is 0% (inactive).
Take `CCOC(=O)N1CCCN(C(=O)OCC)CC1`: the inhibition was -5.6% (inactive).
The result for `O=C1[C@H]2OC[C@H](O2)[C@@H]2[C@H]1[C@H]1C=Cc3ccccc3N1[C@@H]2C(=O)c1ccc(F)cc1` reads 91.4% (active).
The result for `Cc1ccc(F)cc1NC(=O)Cn1c(=O)nc(N2CCCCC2)c2ccccc21` reads 12.4% (inactive); that for `CN(C)CCCN1C(=O)C(=O)C(=C(O)c2ccccc2)C1c1cccc(Br)c1` (centres undefined), -1.6% (inactive).
Under `COc1cccc(CNC(=O)N2CCCC3(C2)Nc2cccnc2NC3=NC2CCCC2)c1` (centres undefined) stands 1.31% (inactive).
